# Reference: paper PMC8384837, “Expanding the binding specificity for RNA recognition by a PUF domain”
# How the values were obtained:
# Experiment in all cases: yeast three-hybrid, YBZ-1, SC-Leu-His + 0.5 mM 3-AT, 4 days
# Conditions in all cases: tags: N-Gal4 AD-HA kept; label: inside an RPR1-promoter hybrid RNA with tandem MS2 sites; ssRNA
# PUM1 PUF domain R5-HQD = PUM1 PUF domain R5-HQD (Homo sapiens, UniProt Q14671 828-1176, C1007H;R1008Q;Q1011D)
# Outline: (§1)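 Sequencing with Illumina followed PCR amplification of the repeat regions from transformants grown four days on SC-Leu (input) or SC-Leu-His + 0.5 mM 3-AT (selection). The transformants were strain YBZ-1 with a LexA–MS2 coat fusion and a HIS3 reporter, carrying Pumilio-1 PUF domain libraries and matching RNA elements. The interaction score is the log change in variant frequency from input to selection, computed in log2 with a pseudocount of 1 for absent variants.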
# PUM1 PUF domain R5-KLM = PUM1 PUF domain R5-KLM (Homo sapiens, UniProt Q14671 828-1176, C1007K;R1008L;Q1011M)
# Outline: as §1
# PUM1 PUF domain R3-MCK = PUM1 PUF domain R3-MCK (Homo sapiens, UniProt Q14671 828-1176, C935M;R936C;Q939K)
# Outline: as §1
# PUM1 PUF domain R5-KGI = PUM1 PUF domain R5-KGI (Homo sapiens, UniProt Q14671 828-1176, C1007K;R1008G;Q1011I)
# Outline: as §1
# PUM1 PUF domain R4-SPL = PUM1 PUF domain R4-SPL (Homo sapiens, UniProt Q14671 828-1176, N971S;H972P;Q975L)
# Outline: as §1
# PUM1 PUF domain R3-VCQ = PUM1 PUF domain R3-VCQ (Homo sapiens, UniProt Q14671 828-1176, C935V;R936C)
# Outline: as §1
# PUM1 PUF domain R4-AQS = PUM1 PUF domain R4-AQS (Homo sapiens, UniProt Q14671 828-1176, N971A;H972Q;Q975S)
# Outline: as §1
# PUM1 PUF domain R1-GGR = PUM1 PUF domain R1-GGR (Homo sapiens, UniProt Q14671 828-1176, S863G;R864G;Q867R)
# Outline: as §1
# PUM1 PUF domain R8-MYL = PUM1 PUF domain R8-MYL (Homo sapiens, UniProt Q14671 828-1176, N1122M;Q1126L)
# Outline: as §1
# PUM1 PUF domain R1-KTR = PUM1 PUF domain R1-KTR (Homo sapiens, UniProt Q14671 828-1176, S863K;R864T;Q867R)
# Outline: as §1
# PUM1 PUF domain R3-VCQ, sequence (Q14671 828-1176 C935V/R936C): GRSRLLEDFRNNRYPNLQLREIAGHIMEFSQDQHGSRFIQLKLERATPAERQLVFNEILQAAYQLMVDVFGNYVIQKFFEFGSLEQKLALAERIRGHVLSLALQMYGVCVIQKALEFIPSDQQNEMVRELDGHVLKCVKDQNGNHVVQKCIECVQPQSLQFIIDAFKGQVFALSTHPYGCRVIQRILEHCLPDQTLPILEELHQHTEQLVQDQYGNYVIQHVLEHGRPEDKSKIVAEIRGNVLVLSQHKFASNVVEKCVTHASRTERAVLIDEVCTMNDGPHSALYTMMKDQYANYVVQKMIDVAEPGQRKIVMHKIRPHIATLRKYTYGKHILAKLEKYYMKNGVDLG
# PUM1 PUF domain R1-GGR, sequence (Q14671 828-1176 S863G/R864G/Q867R): as the sequence (Q14671 828-1176 C935V/R936C) above, with S36G, R37G, Q40R, V108C, C109R counted along it
# PUM1 PUF domain R5-KLM, sequence (Q14671 828-1176 C1007K/R1008L/Q1011M): as the sequence (Q14671 828-1176 C935V/R936C) above, with V108C, C109R, C180K, R181L, Q184M counted along it
# PUM1 PUF domain R4-SPL, sequence (Q14671 828-1176 N971S/H972P/Q975L): as the sequence (Q14671 828-1176 C935V/R936C) above, with V108C, C109R, N144S, H145P, Q148L counted along it
# PUM1 PUF domain R5-HQD, sequence (Q14671 828-1176 C1007H/R1008Q/Q1011D): as the sequence (Q14671 828-1176 C935V/R936C) above, with V108C, C109R, C180H, R181Q, Q184D counted along it
# PUM1 PUF domain R1-KTR, sequence (Q14671 828-1176 S863K/R864T/Q867R): as the sequence (Q14671 828-1176 C935V/R936C) above, with S36K, R37T, Q40R, V108C, C109R counted along it
# PUM1 PUF domain R5-KGI, sequence (Q14671 828-1176 C1007K/R1008G/Q1011I): as the sequence (Q14671 828-1176 C935V/R936C) above, with V108C, C109R, C180K, R181G, Q184I counted along it
# PUM1 PUF domain R3-MCK, sequence (Q14671 828-1176 C935M/R936C/Q939K): as the sequence (Q14671 828-1176 C935V/R936C) above, with V108M, Q112K counted along it
# PUM1 PUF domain R4-AQS, sequence (Q14671 828-1176 N971A/H972Q/Q975S): as the sequence (Q14671 828-1176 C935V/R936C) above, with V108C, C109R, N144A, H145Q, Q148S counted along it
# PUM1 PUF domain R8-MYL, sequence (Q14671 828-1176 N1122M/Q1126L): as the sequence (Q14671 828-1176 C935V/R936C) above, with V108C, C109R, N295M, Q299L counted along it
sequence,measurement,setting,value
GGCUAGAACUAGUGGAUCCCCCGGCGCCCGGCGGCUCGAGCCCGGGUAAGUGUUAAUAGUCUGCAUGCCGCCGGGCGCCAUGCCUGCAGGUCGACUCUAGAAAACAUG,binding signal,PUM1 PUF domain R5-HQD,3.03 log2 enrichment (interaction score)
same,binding signal,PUM1 PUF domain R5-KLM,0.44 log2 enrichment (interaction score)
GGCUAGAACUAGUGGAUCCCCCGGCGCCCGGCGGCUCGAGCCCGGGUAAGUGUAAGUAGUCUGCAUGCCGCCGGGCGCCAUGCCUGCAGGUCGACUCUAGAAAACAUG,binding signal,PUM1 PUF domain R3-MCK,4.78 log2 enrichment (interaction score)
GGCUAGAACUAGUGGAUCCCCCGGCGCCCGGCGGCUCGAGCCCGGGUAAGUGUCAAUAGUCUGCAUGCCGCCGGGCGCCAUGCCUGCAGGUCGACUCUAGAAAACAUG,binding signal,PUM1 PUF domain R5-KLM,2.69 log2 enrichment (interaction score)
same,binding signal,PUM1 PUF domain R5-KGI,3.97 log2 enrichment (interaction score)
GGCUAGAACUAGUGGAUCCCCCGGCGCCCGGCGGCUCGAGCCCGGGUAAGUGUAAAUAGUCUGCAUGCCGCCGGGCGCCAUGCCUGCAGGUCGACUCUAGAAAACAUG,binding signal,PUM1 PUF domain R4-SPL,2.38 log2 enrichment (interaction score)
same,binding signal,PUM1 PUF domain R3-VCQ,2.76 log2 enrichment (interaction score)
same,binding signal,PUM1 PUF domain R4-AQS,2.27 log2 enrichment (interaction score)
GGCUAGAACUAGUGGAUCCCCCGGCGCCCGGCGGCUCGAGCCCGGGUAAGUGUAAAUCGUCUGCAUGCCGCCGGGCGCCAUGCCUGCAGGUCGACUCUAGAAAACAUG,binding signal,PUM1 PUF domain R1-GGR,3.41 log2 enrichment (interaction score)
GGCUAGAACUAGUGGAUCCCCCGGCGCCCGGCGGCUCGAGCCCGGGUAAGUGUAAUUAGUCUGCAUGCCGCCGGGCGCCAUGCCUGCAGGUCGACUCUAGAAAACAUG,binding signal,PUM1 PUF domain R3-VCQ,0.32 log2 enrichment (interaction score)
GGCUAGAACUAGUGGAUCCCCCGGCGCCCGGCGGCUCGAGCCCGGGUAAGCGUAAAUAGUCUGCAUGCCGCCGGGCGCCAUGCCUGCAGGUCGACUCUAGAAAACAUG,binding signal,PUM1 PUF domain R8-MYL,2.58 log2 enrichment (interaction score)
GGCUAGAACUAGUGGAUCCCCCGGCGCCCGGCGGCUCGAGCCCGGGUAAGUGUAUAUAGUCUGCAUGCCGCCGGGCGCCAUGCCUGCAGGUCGACUCUAGAAAACAUG,binding signal,PUM1 PUF domain R4-SPL,1.39 log2 enrichment (interaction score)
GGCUAGAACUAGUGGAUCCCCCGGCGCCCGGCGGCUCGAGCCCGGGUAAGUGUAAAUUGUCUGCAUGCCGCCGGGCGCCAUGCCUGCAGGUCGACUCUAGAAAACAUG,binding signal,PUM1 PUF domain R1-GGR,1.86 log2 enrichment (interaction score)
same,binding signal,PUM1 PUF domain R1-KTR,4.86 log2 enrichment (interaction score)
